# Results taken from ChEMBL document CHEMBL3988442, “University of Dundee, Small-Polar-MMV Screening Library” (2021).
# About 950 (1.4%) of roughly 69,000 compounds showed an effect of 50% or more. Shown is part of a subset that was picked to be rich in strong results.
# System: Mycobacterium tuberculosis
# Experiment: Cornell M. t heat shock assay; note: in the data most compounds retested in dose-response had high values
# Assay type: functional, organism-based
# Set-up: dose or concentration left out as unconfirmed
row,Compound,Percent Effect [%]
1,Cc1[nH]c2ccccc2c1-c1ccnc(N[C@@H](C)CO)n1,-31.62
2,O=C(O)C(F)(F)F.O=C(O)C(F)(F)F.c1cncc(-c2ccc3c(c2)CCC32CCN(Cc3ccco3)CC2)c1,104
3,COCC(=O)N1CCN(Cc2cccnc2)c2ncccc2C1.O=C(O)C(F)(F)F.O=C(O)C(F)(F)F,-17.68
4,Cc1ccc(-c2nc(CN3CCCC(Cn4cncn4)C3)cs2)o1 (centres undefined),9.33
5,CCNC(=O)NCc1ccccc1NS(=O)(=O)c1ccccc1,35.07
6,COCCC(=O)Nc1ccnn1-c1ccccc1,-7.442
7,Cc1noc(C)c1C(=O)NCc1ccnc(OCC(F)(F)F)c1,0.8028
8,Cc1nc(CN(C)C2CCN(Cc3cccc4cccnc34)C2)no1 (centres undefined),19.87
9,CCc1c(C)nc(SCc2ccccn2)[nH]c1=O,33.29
10,Cc1ccc(CN2CC[C@@H](NC(=O)c3cccnc3)[C@H](O)C2)o1,8.326
11,COCC1Cn2nnc(-c3cnn(C)c3)c2CN1Cc1ccsc1.O=C(O)C(F)(F)F (centres undefined),14.81
12,c1[nH]c(CC2CCCC2)nc1CN1CCCC2(CCOC2)C1 (centres undefined),-0.6443
13,Cc1cccc(CN2CCc3nnc(CN4CCCC4=O)n3CC2)n1.O=C(O)C(F)(F)F,-34.57
14,CC(NCCc1nccn1Cc1ccccc1)c1cccs1 (centres undefined),34.94
15,CNC(=O)CN1CCCC12CCN(C(=O)c1ccsc1)CC2.O=C(O)C(F)(F)F,-20.96
16,CC(C)(CO)NCc1ccc(OCc2ccc3c(c2)OCCO3)cc1.Cl,-22.54
17,COc1cccc(CN2CC(O)CN(C(=O)C3CC3)CC2=O)c1OC (centres undefined),31.08
18,FC1(F)CCN(Cc2ccncc2)CC12CCN(Cc1ccccn1)C2.O=C(O)C(F)(F)F.O=C(O)C(F)(F)F.O=C(O)C(F)(F)F (centres undefined),-15.56
19,CCCc1cncnc1N1CCC(NCc2cc3ccccc3[nH]2)CC1,103.5
20,CN1CC2(CCN(CC3CC3)CC2)COc2ccccc2S1(=O)=O.O=C(O)C(F)(F)F,-26.67
21,Cc1cccc(C(=O)N2CCN(c3ccccc3F)CC2)n1,-5.532
22,Cl.O=C(Nc1ccc(F)cc1)C(c1ccccc1)N1CCOCC1 (centres undefined),-22.41
23,Cc1cc(=O)[nH]c(-n2nc(C)c(CCC(=O)NCc3cccs3)c2C)n1,102.2

row,Compound,Percent Effect [%]
1,O=S(=O)(C/C=C/c1ccccc1)Cc1nc(C2CC2)no1,19.84
2,CN1[C@H]2CC[C@@H]1CN(C(=O)c1ccc(-c3ccccc3)[nH]1)CC2,5.823
3,COCCN1C(=O)CC(N2CCN(c3ccc(F)cc3)CC2)C1=O (centres undefined),-16.16
4,COc1cc(N2CC[C@H]3O[C@@H](C(=O)NC4CCCC4)CC[C@H]32)ncn1.O=C(O)C(F)(F)F,-0.9791
5,CC(c1cccs1)N(C)Cc1cnc(-c2ccccn2)nc1 (centres undefined),106.1
6,Cc1nn(C)cc1-c1cncn1CCN(C)C1CCCC1.Cl,1.181
7,CCCC(=O)N1CCC(c2cc3cccnc3c(O)n2)CC1,-11.07
8,O=C(Cn1cccnc1=O)NC(Cc1cccs1)c1ccccn1 (centres undefined),-7.839
9,Cc1ccsc1CN1CCn2c(COc3cccnc3)cnc2C1C.O=C(O)C(F)(F)F.O=C(O)C(F)(F)F (centres undefined),9.479
10,CC(=O)OC1CN(c2nc3c(C)cccc3s2)C1,-13.72
11,CC(C)CN1CC(O)CN(C(=O)c2cccc(C(F)(F)F)c2)CC1=O (centres undefined),3.734
12,Cc1cc(NCCc2cnccn2)nc(-c2ccccc2O)n1,15.98
13,Cc1cc(C)cc(CN2CCC3(CC2)CC(Nc2ncccn2)CO3)c1.O=C(O)C(F)(F)F (centres undefined),-30.68
14,COC(=O)CCc1c(C)nn(-c2nc(C)cc(=O)[nH]2)c1C,103.1
15,CC(C)OCc1nn(C)c2c1CN(Cc1cccs1)CC2.O=CO,3.631
16,CCN(CC)c1ccc(NS(=O)(=O)c2cnn(C)c2)cn1,-23.7
17,C=C(C)COc1cccc(CNCc2nc3ccccc3c(=O)[nH]2)c1,22.25
18,Cc1ccsc1C(=O)N1CC[C@@H](N(C)C)[C@@H]1Cc1cnn(C)c1.O=C(O)C(F)(F)F,-5.648
19,CCn1cc2c(n1)CN(Cc1nccs1)CC2COCC1CC1.O=C(O)C(F)(F)F (centres undefined),3.982
20,COCC(=O)N1CCC2(CC1)CC(COC)N(Cc1ccccn1)C2.O=C(O)C(F)(F)F (centres undefined),9.323
21,CC(C)Cc1cc(NC(=O)c2ccccn2)n(C)n1,64.59
22,COCCN1CCC2(CC1)CN(C(=O)N(C)C)c1ccc(C)cc12.O=C(O)C(F)(F)F,-10.15
23,COC1CN(C(=O)CC(C)C)CCC(=O)N(C)c2ccccc21 (centres undefined),33.11

row,Compound,Percent Effect [%]
1,CC(CCSc1ccccc1)N1CCN(C(=O)c2cccs2)CC1 (centres undefined),96
2,CCn1nc(C)c2nc(C)nc(NCCc3ccc(C)cc3)c21,69.41
3,CC(C)c1cc(=O)[nH]c(C(C)(C)N)n1.Cl,-1.854
4,Cc1cccn2cc(CN3CCCC(O)C3)nc12 (centres undefined),-6.265
5,CN1CCOCC2(CCCN(C(=O)c3cnccn3)C2)C1.O=C(O)C(F)(F)F (centres undefined),-11.83
6,COc1nccnc1-c1cc(NC2CCNCC2)nc2[nH]ccc12,-16.125
7,COc1ccc(C(C)=O)cc1CN1CCn2cccc2C1C (centres undefined),9.9
8,Cc1nc2cc(=O)[nH]n2c(C)c1CC(=O)NC(C)C,-0.1861
9,Cc1ccc(CNc2ccccc2-n2ccc(C)n2)nc1,73.74
10,CCc1ccc(CN2CCN(c3ncc(Cl)cn3)CC2)nc1,68.7
11,CS(=O)(=O)N1C[C@@H]2CC[C@H](C1)N(C(=O)CCc1n[nH]c3c1CCCC3)C2,3.499
12,O=C(NCC1CC2(CO1)CN(Cc1cccs1)C2)C1CCC1.O=C(O)C(F)(F)F (centres undefined),-27.85
13,O=C(c1cc(COc2ccc3c(c2)OCO3)[nH]n1)N1CCOCC1,27.44
14,Cc1nc(N2CCOCC2)nc2c1CCN(Cc1ccsc1)CC2.O=C(O)C(F)(F)F,3.426
15,CCOc1ccccc1-c1cc(N)[nH]n1.Cl,-11.82
16,Cc1cc(C(=O)N2CCN(c3nc4c(C)cccc4s3)CC2)no1,96.55
17,c1ccc2sc(N3CCCN(c4ncnc5c4CCNC5)CC3)nc2c1,53.45
18,O=C(O)C(F)(F)F.c1ccc(N2CCOC3(CCCN(c4ncccn4)C3)C2)nc1 (centres undefined),36.25
19,Cc1cc(NCCNc2cccnc2)nc(N)n1,-13.91
20,COC(=O)N1CCC(Nc2cccc(F)c2C(C)=O)CC1,5.265
21,O=C(Nc1ccc(N2CCCCC2)nc1)N1CCc2sccc2C1,18.45
22,Cc1ncsc1C(=O)N1CCCCC1c1cc2nc(C)c(C)c(O)n2n1 (centres undefined),-18.91
23,Cc1c(CN2CC[C@@H](N3CCC(O)CC3)[C@H](O)C2)[nH]c2ccc(Cl)cc12,15.96

row,Compound,Percent Effect [%]
1,CN(C)c1ncc2c(c1C(=O)O)CCN(Cc1ccco1)C2.O=C(O)C(F)(F)F.O=C(O)C(F)(F)F,10.22
2,CS(=O)(=O)N[C@@H]1CCO[C@]2(CCN(C(=O)c3cscn3)C2)C1,-9.704
3,CC[C@]12CN3C[C@](CC)(CN(C1)C3c1[nH]c(=O)[nH]c(=O)c1C)C2=O (some centres undefined),72.7
4,COCC1CN(CC2CC2)Cc2nn(CC3CC3)cc21.O=C(O)C(F)(F)F (centres undefined),-19.88
5,CCOC1CC2(CCN(C(=O)COC)CC2)c2cc(C)ccc21 (centres undefined),-4.26
6,Cc1ccc(CN(CCCn2ccnc2)Cc2c[nH]nc2C(C)(C)C)s1.O=C(O)CC(O)(CC(=O)O)C(=O)O,9.157
7,CN(C)[C@@H]1CCN(C(=O)CC2CC2)[C@H]1Cc1cnn(C)c1.O=C(O)C(F)(F)F,1.412
8,Cc1ccc(CN(CCCn2ccnc2)Cc2ccccc2O)s1.O=C(O)CC(O)(CC(=O)O)C(=O)O,35.85
9,COCC1c2c(cnn2C)CCN1C(=O)c1cc(C)on1.O=C(O)C(F)(F)F (centres undefined),28.69
10,Fc1ccc(-c2nc(CNCCn3cccn3)cs2)cc1,66.63
11,CN(C)C(=O)N1CCC2(CCCN(Cc3cnn(C)c3)C2)C1.O=C(O)C(F)(F)F (centres undefined),-9.776
12,COCCCNC(=O)c1cn(C(C)(C)C)c2ncccc12,50.28
13,Cc1nc(C2CCCN2CCc2ccccn2)no1 (centres undefined),-5.804
14,COc1c(CNCc2ccc(C(=O)N3CCCC3)cc2)c(C)nn1C.Cl,-14.26
15,O=C(O)C(F)(F)F.O=C(O)C(F)(F)F.O=C1COC2(CCN(CC3CCOCC3)CC2)CN1Cc1ccccn1,-24.93
16,CS(=O)(=O)N1CCN(C(=O)CCC2CCCO2)CC1 (centres undefined),9.25
17,COCCn1ccc2cc(C(=O)N3CCN(S(C)(=O)=O)CC3)ccc21,72.24
18,CCOCC1CN(C(=O)N(C)C)Cc2nnn(CC3CC3)c21 (centres undefined),1.23
19,Cc1cccc(CN2C(=O)C[C@@H]3[C@@H]2CCN3Cc2ccsc2)n1.O=C(O)C(F)(F)F.O=C(O)C(F)(F)F,-5.235
20,COCC(=O)Nc1nccn1Cc1ccc(Br)cc1,82.4
